# Test system: VDR:RXRa (NR concentration 270 nM, RXRa partner concentration 90 nM)
# Assay: PBM binding z-score (relative to random genomic background probes); higher = stronger binding; sequences stand for … in GC…GCGATTGACAGCGTAGAATGAAGG
# Experimental: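 Protein-binding microarray (Agilent 4x180K custom design, double-stranded 60-nt probes: 5' GC cap, 34-nt variable region, 24-nt constant primer region; full probe sequence given). Purified or IVT nuclear receptor:RXRα heterodimers (3:1 NR:RXRα, mostly 270:90 nM) or homodimers were incubated for 1 h in PBS with 2% milk and no ligand, then detected with Alexa488 antibodies. Fluorescence from o1-orientation probes (~5 replicates averaged) was converted to z-scores against 500 random hg19 background probes. Variable regions are seed direct-repeat (DR0–DR5) sites, all their single-nucleotide variants and half-site ablations.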
row,Sequence,PBM binding z-score
1,ATCGAAAGGTCTACGAGGTGAGTATACACCGTTT,1.6
2,CCTACTGGGCCATTCAGAGGTCATTTATCATATG,3.73
3,GCATATAGGTAATACAAGTTGAAAGTCCGATTGT,0.409
4,CAAACTAGGTCACAGAAGTCAAAGTCCGTGCGTA,3.91
5,TGAATTAGGTTATAAGATCAGGGAACGTTGCAAA,-0.0623
6,GCATATAGGTAATACAAGCTGAAAGTCCGATTGT,-0.105
7,GCTTACGGGTCAACGGTTATAGCATGAATAGAAT,3.88
8,TCTTGTAAATCAACAGGAGGTTAAGAAAGATCGA,1.16
9,TATGCAGGGTCAAAGGCCAGAGTACGAATGTCGA,4.61
10,ATATGTAGGATAAGGGTCATTCAGGTTGGTTCGC,5.49
11,CCTACTGGGTCAAGGTCATTGATCAGTCAAAGCA,4.84
12,TCTTGTAGATCATTAGAGGTTAAGAAAGTGCGCT,2.09
13,GCTCGGAGGACAAGGGCAGAGCTTTGTCCGTAGA,-0.692
14,ACTAGCAGGCCAAGTTTGGGTCACTCCAACAAAG,0.642
15,TCGAGTAGGTTACCAATGTGGCATTCAGCTTTCT,-0.0444
16,CGAACTAGGTAATCCAGGACAGTGAATACATTGA,0.209
17,GGAACGAGGGCAAAGTTGAGAGCATCTGTCGACG,1.55
18,AGTCAAAGTTCACAAGGTAACGTAAGATTCAGCT,4.25
19,GCGACTGGGGCATCAGCAGATTACCATAACTTAA,-0.562
20,CCTTACGGGTCTCGAGGTTATAGCACGACGAGCG,0.479

row,Sequence,PBM binding z-score
1,AATACAGGGTCATCGGAGGCCAGAGTACGCACAG,5.88
2,AGTCAAAGTTCACTAGGTAACGCAAGATTCAGCT,3.39
3,CCTCCAAGGTCAAGGTCAGTGAAAGAGACTCGAA,4.69
4,TCTTGTAGATCAACAAGAGGTTAAGAAAGATCGA,1.08
5,GATACAGGGTCAGCTGGAGGCCAGAGTATGGAAA,3.29
6,GCTAGTTGGTCAGTATAAGGTCACACACCGGTCG,3.24
7,GGAACGAGGGCATTCGAGGTGATAGCATGGCGAT,2.4
8,CGAACTAGGTCAGACCAGGACAGTGAAGGATGAT,1.03
9,TGTTGTAGATCAATAGAGGTTAAGAAAGTGCGCT,1.92
10,TCATGTAGATCAGCAGGTTAAGAAAGCTGGCCAA,0.442
11,CAAACTAGGTCACCGGAAGGTCCAAGTCCGCATG,3.1
12,CCTAGTTGGTCAACGTCACACACGCTATAGGTAC,0.309
13,TTACCAAGGTGCAAGGTCGTTGATGCACGCCTTG,1.92
14,CTCGAAAGGTCGTACTCAGGTGAGTATACCAAAC,3.52
15,TCTTGTAGATCAAACAGGTTAAGAAAGCCTGAGT,0.979
16,GCTGCTAGGTCAGCTGATGGTCAGCTAAAGCTCG,-0.126
17,TGAATGAGGTTATAAGATCAGGGAGCGTTGCAAA,0.606
18,GCTAGTTGGTCAGTAAACGGTCACACACCGGTCG,-0.0437
19,TCGTGTAGGTTAGTCGGGGCATTCAGCCAACATA,2.72
20,TCATATAGGTAAATAGGTGAAAGTCCGTAAGTTA,1.25
